According to PubChem BioAssay:

Experiment: CREB reporter modulators under forskolin, primary screen, cell-based, PC12, CRE-LacZ reporter, forskolin-stimulated (AID 1146);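 further: PC12 cells with 6xCRE LacZ reporter stimulated by forskolin 10 µM; beta-galactosidase reporter signal reflecting CREB driven transcription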
Details: luminescence, 4.5 h, higher = more signal, called active from +8 up or from −8 down

z-score, inactive:
CCOC(=O)C1=C[C@@H](C(C)(C)C)N(S(=O)(=O)c2ccc(C)cc2)[C@H]1c1ccc(OC)cc1 0.334
CCCCC(=C=CC[C@H](O)c1ccccc1OCCO)CCO 1.37
C=CCC(OC(C)=O)[C@@H]1[C@@H](N(Cc2cccc3ccccc23)C(=O)c2ccc(C)cc2)c2cc(OCCCO)ccc2N1C(=O)Cc1ccc2ccccc2c1 (some centres undefined) -0.0127
COC(=O)[C@@]1(Cc2ccc(F)cc2)[C@@H]2C(=CC(=O)[C@H]2CC(=O)C(=O)N2CCCC2)CN1C(=O)c1ccccc1 1.86
COCCCNC(=O)[C@@]1(c2ccc([N+](=O)[O-])cc2)CC(=O)N(C2CCCCC2)[C@@H]1c1ccc(CO)cc1I -0.543
C=CCOC(=O)[C@H]1[C@@H]2C(=O)O[C@@H](c3ccccc3)[C@@H](c3ccccc3)N2[C@@H](c2ccc(OCCOC(=O)[C@H]3C[C@H]4C(=O)NCC(=O)N4[C@H]3c3ccc(O)cc3)cc2)[C@]12C(=O)Nc1ccccc12 -0.306
CC1CC/C=C\[C@H]2OC34C=CCN(CCN5CCOCC5)C(=O)[C@H]3N(C(CO)C(C)C)C(=O)[C@@H]4C2C(=O)O1 (some centres undefined) 0.341
CC(C)c1ccc(NN2C(C(O)c3ccccc3)C=CC3C(=O)N(c4ccccc4)C(=O)C32)cc1 (centres undefined) -0.0336
[N-]=[N+]=Nc1ccccc1C[C@@]1(C(=O)NCC(O)CO)N=C(c2ccc(OCCCO)cc2)O[C@@H]1c1ccccc1N=[N+]=[N-] (some centres undefined) -1.42
C=C(CCCC)C(=O)CC[C@@H](OC(C)=O)c1ccc(OCCO)cc1 -0.101
CN1C(=O)C2CC=C(C3=CCO[C@@H]3[C@H]3CCCN3S(=O)(=O)c3ccccc3[N+](=O)[O-])CC2C1=O (some centres undefined) 1.14
CC(C)[Si](C#Cc1ccccc1)(O[C@H](c1ccccc1)c1cn(Cc2ccccc2)nn1)C(C)C -1.08
COCCOC(=O)N1C(=O)[C@@]2(c3cc(C#CCNC(N)=O)ccc31)[C@H](C(N)=O)[C@H]1C(=O)O[C@H](c3ccccc3)[C@H](c3ccccc3)N1[C@@H]2c1ccc(O)cc1 -0.713
[N-]=[N+]=NCc1ccccc1C[C@]1(C(=O)N2CCCCC2)COC(c2ccc(OCCCO)cc2)=N1 1.43
C=CCNC(=O)[C@H]1[C@@H]2C(=O)O[C@@H](c3ccccc3)[C@@H](c3ccccc3)N2[C@@H](c2ccc(OCCO)cc2)[C@]12C(=O)N(C(=O)OCCOC)c1ccc(C#CCC(C(=O)OC)C(=O)OC)cc12 -0.228
CCCCC(=C=CC[C@@H](O)c1ccccc1OCCO)C[C@@H](O)c1ccccn1 -0.446
COC(=O)C(CC#Cc1ccc2c(c1)[C@]1(C(=O)N2)[C@H](C(=O)NC[C@H](O)c2ccccc2)[C@H]2C(=O)O[C@H](c3ccccc3)[C@H](c3ccccc3)N2[C@@H]1c1ccc(O)cc1)C(=O)OC -0.517
COCCOC(=O)N1C(=O)[C@@]2(c3cc(C#CC4=CCCCC4)ccc31)[C@H](c1ccc(O)cc1)N1[C@H](c3ccccc3)[C@H](c3ccccc3)OC(=O)[C@H]1[C@@H]2C(=O)N1CCc2cc(OC)c(OC)cc2C1 0.109
CC[C@@H](O[Si](C#C[Si](C(C)C)(C(C)C)C(C)C)(C(C)C)C(C)C)c1cn(Cc2cccc(Cl)c2)nn1 -0.168
C=C(CCCC)/C(=C/C[C@@H](OC(C)=O)c1cccc(OCCO)c1)c1cc(C(=O)OC)ccc1OC 1.48
CCCN1C(=O)[C@@]2(c3ccc([N+](=O)[O-])cc3)CC(=O)N(C3CCCCC3)[C@@H]2c2ccc(CO)cc21 -0.131
O=C1O[C@H](c2ccccc2)[C@H](c2ccccc2)N2[C@H]1[C@@H](C(=O)N1CCN(c3ncccn3)CC1)[C@]1(C(=O)Nc3ccc(C#CC4(O)CCCCCC4)cc31)[C@H]2c1ccc(O)cc1 -0.296
CC[C@@H](O[Si](C#C[Si](C(C)C)(C(C)C)C(C)C)(C(C)C)C(C)C)c1cn([C@H](CO)Cc2ccccc2)nn1 -0.038
[N-]=[N+]=NCc1ccccc1[C@H]1OC(c2ccc(OCCCO)cc2)=N[C@@]1(CCS(=O)(=O)c1ccccc1)C(=O)O -0.427
